Laboratory results as given in PubChem BioAssay AID624169 (The Scripps Research Institute Molecular Screening Center, 2012).
Hit rate of the full screen: of about 360,000 compounds, about 2,400 (0.67%) were called active. For the sample, actives were picked, then their nearest neighbours and some compounds at random. Unmarked numbers belong to inactive results.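 The calls were made as follows: active = activation above a run cutoff, the mean activation of all tested compounds plus 3 SD (cut at about 14% in these data); inactive = the rest.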

These molecules were tested against 5-hydroxytryptamine receptor 2A (Mus musculus) (UniProt P35363) (assay: mouse Htr2a agonists via beta-arrestin recruitment, primary screen, cell-based, luminescence (AID 624169;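 also: 0% = plate median of compound wells and 100% = 30 µM serotonin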)). Settings: CHO-K1 mHTR2A beta-arrestin complementation, at 7.6 µM, active compounds read high, percent of 30 µM serotonin response.
Sequence of 5-hydroxytryptamine receptor 2A (Mus musculus) (P35363 whole entry, looked up): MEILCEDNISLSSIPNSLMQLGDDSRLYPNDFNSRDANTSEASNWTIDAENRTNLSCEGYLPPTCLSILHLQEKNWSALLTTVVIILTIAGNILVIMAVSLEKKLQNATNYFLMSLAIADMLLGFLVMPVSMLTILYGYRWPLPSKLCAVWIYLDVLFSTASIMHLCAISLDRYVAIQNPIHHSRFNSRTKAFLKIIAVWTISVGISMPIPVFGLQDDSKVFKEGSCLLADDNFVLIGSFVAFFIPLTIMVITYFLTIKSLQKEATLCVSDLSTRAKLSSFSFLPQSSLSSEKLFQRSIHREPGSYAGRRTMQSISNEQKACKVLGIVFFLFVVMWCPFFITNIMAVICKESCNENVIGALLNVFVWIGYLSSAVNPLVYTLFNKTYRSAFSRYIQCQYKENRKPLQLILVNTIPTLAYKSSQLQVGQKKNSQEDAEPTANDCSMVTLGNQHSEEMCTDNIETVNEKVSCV
Molecule `Cn1cccc1C(=O)OCC(=O)c1ccc(Br)s1` has an activation of -5.88%. `Cc1ccc(S(=O)(=O)/N=C(\N)c2ccc(F)cc2)cc1` was tested, and the activation was 0.59%. In the case of `COC(=O)[C@@]1(Cc2ccc(F)cc2)[C@H]2c3cc(C(=O)N(C)C)n(CCc4c[nH]c5ccc(OC)cc45)c3C[C@H]2CN1C(=O)c1ccccc1`, the activation is reported as 19.8% (active). `CCCC(=O)N=c1sc2cccc(F)c2n1C` was tested, and the activation was 39.7% (active). `CCOC(=O)c1cc(-c2sc(NC(=O)c3ccccc3)nc2C)n(Cc2ccccc2)n1` gave an activation of -1.51%. In the case of `C/C(=N\NC(=S)NC1CCCCC1)c1ccc(C)o1`, the activation is reported as 21.6% (active). In the case of `Cc1ccc(C(=O)NCC(=O)OCc2nnc(-c3ccccc3)o2)cc1`, the activation is reported as 14.8% (active). `COc1ccc(NC(=O)COC(=O)c2ccncc2)c(OC)c1` showed an activation of -1.11%. `C[C@@H]1C(c2ccc(F)cc2)=NN(c2ccc(Br)cc2)[C@H]1C(=O)N1CCOC1=O` showed an activation of -5.98%. In the case of `NCCCC[C@@H]1NC(=O)[C@H](CCC(=O)O)NC(=O)c2cc([N+](=O)[O-])cc(I)c2NCC[C@@H](C(N)=O)NC1=O`, the activation is reported as -1.82%. Molecule `CCOC(=O)c1cccc(NC(=O)C2CCCN(S(=O)(=O)c3cnc[nH]3)C2)c1` (stereo unspecified) has an activation of 9.95%. `CCCCC1N2CC3([N+](=O)[O-])CN1CC([N+](=O)[O-])(C2)C3(C)C` (stereo unspecified) gave an activation of -2.15%. Work on `CC(=O)NS(=O)(=O)c1ccc(NC(=O)C2C3C=CC(C3)C2C(=O)O)cc1` (stereo unspecified) yielded an activation of 2.61%. `CCC(C)c1ccc(O)c(/C=N/O)c1` (stereo unspecified) showed an activation of -3.25%. Work on `COc1ccc(C2/C(=C(/O)c3ccccc3)C(=O)C(=O)N2c2ncccn2)cc1OC` (stereo unspecified) yielded an activation of -1.25%. `CCOC(=O)[C@]12CCCC=C1N(CCC1=CCCCC1)C(=O)[C@H](CC(=O)NCCCCc1ccccc1)C2` was tested, and the activation was 3.93%. `CCCN(CCc1ccccc1)C1CCc2c(O)cccc2C1` (stereo unspecified) was tested, and the activation was 50.6% (active). `COc1ccc(NC(=O)CSc2nc(SC)ns2)c(OC)c1` was tested, and the activation was 0.26%. In the case of `Cc1cccc(CN2CCN(C3CN(Cc4cn(Cc5cc(C)cc(C)c5)nn4)S(=O)(=O)C3)CC2)c1` (stereo unspecified), the activation is reported as 19.3% (active). For `CCOC(=O)C1CCN(C(=O)C2CCCN(S(=O)(=O)c3ccc(OC)c(Cl)c3)C2)CC1` (stereo unspecified), the activation was -2.55%. `O=C(CN1CCC(O)(c2cccc(C(F)(F)F)c2)CC1)NCCc1ccccc1` showed an activation of -1.29%. `Cc1cccnc1C(NC(=O)C1CCN(Cc2ccc(Cl)c(Cl)c2)CC1)c1ccc(Cl)cc1` (stereo unspecified) was tested, and the activation was 16.4% (active). With `O=C(CCS(=O)(=O)c1cccc2nsnc12)N1CCN(c2ccccc2F)CC1` the activation was 4.25%. For `C/C(=N/NC(=O)c1ccc(Br)o1)c1ccc(C)o1`, the activation was 0.28%. For `COc1ccc(NS(=O)(=O)c2cc(C(=O)Nc3ccccc3C(=O)O)ccc2C)cc1`, the activation was 17.9% (active). Work on `CCN(CC)CCn1cnc2c1c(=O)n(CCOC(=O)c1cc(OC)c(OC)c(OC)c1)c(=O)n2C` yielded an activation of -1.4%. `CCS(=O)(=O)Nc1ccc(C2=NN(S(=O)(=O)c3ccc(F)cc3)C(c3ccco3)C2)cc1` (stereo unspecified) showed an activation of -6.66%. With `CN(C)C(=O)c1nc2ccc(Cl)cn2c1CN1CCN(c2ncccn2)CC1` the activation was 1.37%. `Cc1cccc(CN2CCN(C3CN(Cc4cn(Cc5ccccc5F)nn4)S(=O)(=O)C3)CC2)c1` (stereo unspecified) gave an activation of 7.98%. `C=CCNC(=O)CC12CC3CC(C1)CC(CC(=O)NCC=C)(C3)C2` showed an activation of -3.65%. For `O=C(Nc1ccccc1C(=O)O)c1ccc(N2C(=O)C3CC=CCC3C2=O)cc1` (stereo unspecified), the activation was -7.43%. `CCn1nnc(NC(=O)c2c(OC)cccc2OC)n1` showed an activation of -1.47%. `CC(=O)OC(C(=O)NCCc1ccccc1)c1cccnc1` (stereo unspecified) was tested, and the activation was 3.53%. `CCOC(=O)c1cccc(NC(=O)C2CCN(c3ncnc4c3nc3n4CCCCC3)CC2)c1` gave an activation of -3.05%. In the case of `O=C(OCCOc1ccccc1F)c1cc(S(=O)(=O)N2CCOCC2)ccc1F`, the activation is reported as -6.59%. `Cc1cccc(C)c1Cn1c(C)c(C(=O)NCc2cccc(Cl)c2)sc1=O` gave an activation of 0.95%. Molecule `C/C(CC(=O)NCc1ccc(Cl)cc1)=N\NC(=O)COc1ccc(C)cc1Br` has an activation of -5.06%. In the case of `Cc1cc(NC(=O)CSCc2ccccc2C)no1`, the activation is reported as -1.07%. In the case of `O=C(CCCN1C(=O)c2cccc3cccc(c23)C1=O)N1CCN(Cc2ccc3c(c2)OCO3)CC1`, the activation is reported as -3.63%. `COc1ccc(C(C)=O)cc1COC(=O)Cn1cnc2ccccc2c1=O` was tested, and the activation was 16.5% (active). With `COc1ccc(N)cc1NC(=O)CN1CCOCC1` the activation was -3.94%. For `CCn1cc(-c2cc(C(=O)O)on2)c(C)n1`, the activation was 0.66%. In the case of `COc1ccc(-c2cc(C(=O)N3CCN(Cc4ccc5c(c4)OCO5)CC3)on2)cc1OC`, the activation is reported as -7.64%. `CCc1ccccc1NC(=O)CCOc1ccccc1` gave an activation of 1.35%. Molecule `O=C(NCc1ccccc1CN1CCCC1)C1CCN(S(=O)(=O)c2ccc(Cl)cc2)CC1` has an activation of -12.7%. Work on `COC(=O)[C@]12CCCCC=C1N(Cc1ccc3c(c1)OCO3)C(=O)[C@H](CC(=O)NCc1cccs1)C2` yielded an activation of 7.05%. `O=C(COC(=O)/C=C/c1cccc(Cl)c1)NCCc1ccccc1` showed an activation of -2.95%. With `Cc1ccc(S(=O)(=O)C2C(=O)NC3(C)CC2c2ccccc2O3)cc1` (stereo unspecified) the activation was -3.98%. Molecule `Cc1ccc2nc(-c3ccncc3)cc(C(=O)Nc3ccc(OC(F)F)cc3)c2c1` has an activation of -2.82%. With `O=S(=O)(Nc1cccc(-c2ccc(N3CCOCC3)nn2)c1)c1ccc(Cl)c(Cl)c1` the activation was -3.29%. With `CCC/C=C(\CCC)C(NC(=O)Cc1ccccc1)c1ccc(C(=O)OC)cc1` (stereo unspecified) the activation was -7.9%. `CCN(CCCNC(=O)CCn1c(=O)[nH]c2ccsc2c1=O)c1ccccc1` gave an activation of 2.47%. `CC(=O)Nc1ccc(OCC(O)CN2CCN(c3ccccc3Cl)CC2)cc1` (stereo unspecified) gave an activation of 2.24%. With `O=C(c1ccncc1)N1CCN(c2ccc3ccccc3n2)CC1` the activation was 25.6% (active). For `Cc1ccc(CC2(C)C(=O)Nc3ccc(OC(F)(F)F)cc32)cc1` (stereo unspecified), the activation was -3.94%. Molecule `O=C(COc1ccc2c(c1)CCC2)N1CCN(c2ccc(F)cc2)CC1` has an activation of -4.42%.
